# Experimental data taken from ChEMBL document CHEMBL2218924, “A broad activity screen in support of a chemogenomic map for kinase signalling research and drug discovery” (Biochem J, 2013).
# How the values were obtained:
# [1] = target: T1, Serine/threonine-protein kinase STK11 (Homo sapiens) (UniProt Q15831); conditions: at 1 µM
# T1 sequence (whole entry): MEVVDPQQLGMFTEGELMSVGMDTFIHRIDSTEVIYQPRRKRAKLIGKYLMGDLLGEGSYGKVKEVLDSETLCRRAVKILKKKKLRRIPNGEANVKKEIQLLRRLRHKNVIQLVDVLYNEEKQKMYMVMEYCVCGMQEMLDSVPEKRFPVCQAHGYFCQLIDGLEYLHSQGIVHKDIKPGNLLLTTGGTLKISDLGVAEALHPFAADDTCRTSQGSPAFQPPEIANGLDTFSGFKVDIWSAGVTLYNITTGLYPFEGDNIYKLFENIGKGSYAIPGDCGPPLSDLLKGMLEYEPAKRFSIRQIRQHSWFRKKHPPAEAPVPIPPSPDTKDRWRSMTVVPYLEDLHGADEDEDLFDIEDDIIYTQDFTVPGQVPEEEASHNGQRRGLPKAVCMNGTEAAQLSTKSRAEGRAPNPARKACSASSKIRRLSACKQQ
# [2] = target: T1, Serine/threonine-protein kinase STK11 (Homo sapiens); conditions: at 10 µM
# [3] = target: Serine/threonine-protein kinase 10 (Homo sapiens) (UniProt O94804); conditions: at 1 µM
# Sequence of Serine/threonine-protein kinase 10 (Homo sapiens) (O94804 whole entry, looked up): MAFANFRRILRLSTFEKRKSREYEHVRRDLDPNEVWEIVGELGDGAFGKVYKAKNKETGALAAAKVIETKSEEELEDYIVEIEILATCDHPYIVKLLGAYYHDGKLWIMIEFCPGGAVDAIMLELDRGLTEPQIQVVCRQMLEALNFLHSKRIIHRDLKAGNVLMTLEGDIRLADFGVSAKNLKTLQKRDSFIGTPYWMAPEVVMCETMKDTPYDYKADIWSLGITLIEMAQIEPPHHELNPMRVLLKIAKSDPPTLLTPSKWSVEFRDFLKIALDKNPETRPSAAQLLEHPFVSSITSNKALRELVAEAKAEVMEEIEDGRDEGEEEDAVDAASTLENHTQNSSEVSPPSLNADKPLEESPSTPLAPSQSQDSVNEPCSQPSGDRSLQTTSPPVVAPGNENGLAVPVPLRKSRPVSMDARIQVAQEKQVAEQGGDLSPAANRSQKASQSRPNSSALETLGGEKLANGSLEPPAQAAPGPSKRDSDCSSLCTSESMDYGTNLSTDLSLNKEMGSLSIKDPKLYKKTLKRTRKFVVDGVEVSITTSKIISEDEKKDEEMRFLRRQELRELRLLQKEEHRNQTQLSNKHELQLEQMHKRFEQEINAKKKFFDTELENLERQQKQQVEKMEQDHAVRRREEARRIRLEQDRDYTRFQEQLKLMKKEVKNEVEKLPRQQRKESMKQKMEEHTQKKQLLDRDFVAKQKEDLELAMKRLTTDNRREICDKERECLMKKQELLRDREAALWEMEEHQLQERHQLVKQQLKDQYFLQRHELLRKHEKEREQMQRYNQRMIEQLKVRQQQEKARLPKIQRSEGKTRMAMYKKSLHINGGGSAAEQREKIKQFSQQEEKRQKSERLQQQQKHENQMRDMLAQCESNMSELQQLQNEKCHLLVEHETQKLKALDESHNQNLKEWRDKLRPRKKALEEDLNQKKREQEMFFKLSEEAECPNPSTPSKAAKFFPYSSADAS
# [4] = target: Serine/threonine-protein kinase 10 (Homo sapiens) (UniProt O94804); conditions: at 10 µM
# [5] = target: Tyrosine-protein kinase Lck (Homo sapiens) (UniProt P06239); conditions: at 1 µM
# Sequence of Tyrosine-protein kinase Lck (Homo sapiens) (P06239 2-509 limits assumed): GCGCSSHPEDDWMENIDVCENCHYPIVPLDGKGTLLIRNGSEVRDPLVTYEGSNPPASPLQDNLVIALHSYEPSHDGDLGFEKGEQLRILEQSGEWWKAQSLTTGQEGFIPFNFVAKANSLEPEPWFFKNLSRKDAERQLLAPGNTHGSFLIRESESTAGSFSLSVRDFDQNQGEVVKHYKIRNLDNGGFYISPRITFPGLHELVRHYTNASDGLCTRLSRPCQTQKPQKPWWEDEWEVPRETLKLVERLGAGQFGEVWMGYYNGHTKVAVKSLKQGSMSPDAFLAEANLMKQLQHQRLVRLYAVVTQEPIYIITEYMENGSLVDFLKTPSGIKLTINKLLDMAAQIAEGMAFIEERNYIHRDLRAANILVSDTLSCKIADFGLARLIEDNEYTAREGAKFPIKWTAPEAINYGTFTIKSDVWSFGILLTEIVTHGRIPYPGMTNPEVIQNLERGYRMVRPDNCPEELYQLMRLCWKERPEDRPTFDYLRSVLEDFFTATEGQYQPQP
# [6] = target: Tyrosine-protein kinase Lck (Homo sapiens) (UniProt P06239); conditions: at 10 µM
# [7] = target: Tyrosine-protein kinase Lck (Homo sapiens) (UniProt P06239); conditions: at 1 µM; remark: listed apart in the source
# [8] = target: Tyrosine-protein kinase Lck (Homo sapiens) (UniProt P06239); conditions: at 10 µM; remark: listed apart in the source
# [9] = target: Tyrosine-protein kinase Lyn (Homo sapiens) (UniProt P07948); conditions: at 1 µM
# Sequence of Tyrosine-protein kinase Lyn (Homo sapiens) (P07948 2-512 limits assumed): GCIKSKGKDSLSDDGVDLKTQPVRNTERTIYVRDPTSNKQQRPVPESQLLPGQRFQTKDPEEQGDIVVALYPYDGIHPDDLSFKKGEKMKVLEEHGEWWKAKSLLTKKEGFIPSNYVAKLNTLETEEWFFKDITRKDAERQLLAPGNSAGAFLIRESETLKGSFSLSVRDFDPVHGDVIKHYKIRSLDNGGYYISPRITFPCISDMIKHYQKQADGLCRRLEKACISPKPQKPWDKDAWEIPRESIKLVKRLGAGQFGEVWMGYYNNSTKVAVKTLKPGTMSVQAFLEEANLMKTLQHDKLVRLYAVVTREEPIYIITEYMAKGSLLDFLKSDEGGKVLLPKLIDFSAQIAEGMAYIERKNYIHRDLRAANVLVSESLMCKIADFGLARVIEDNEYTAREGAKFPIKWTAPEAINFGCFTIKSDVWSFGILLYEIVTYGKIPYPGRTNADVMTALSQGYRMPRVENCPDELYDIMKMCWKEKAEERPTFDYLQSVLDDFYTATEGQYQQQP
# [10] = target: Tyrosine-protein kinase Lyn (Homo sapiens) (UniProt P07948); conditions: at 10 µM
# [11] = target: Mitogen-activated protein kinase 3 (Homo sapiens) (UniProt P27361); conditions: at 1 µM
# Sequence of Mitogen-activated protein kinase 3 (Homo sapiens) (P27361 whole entry): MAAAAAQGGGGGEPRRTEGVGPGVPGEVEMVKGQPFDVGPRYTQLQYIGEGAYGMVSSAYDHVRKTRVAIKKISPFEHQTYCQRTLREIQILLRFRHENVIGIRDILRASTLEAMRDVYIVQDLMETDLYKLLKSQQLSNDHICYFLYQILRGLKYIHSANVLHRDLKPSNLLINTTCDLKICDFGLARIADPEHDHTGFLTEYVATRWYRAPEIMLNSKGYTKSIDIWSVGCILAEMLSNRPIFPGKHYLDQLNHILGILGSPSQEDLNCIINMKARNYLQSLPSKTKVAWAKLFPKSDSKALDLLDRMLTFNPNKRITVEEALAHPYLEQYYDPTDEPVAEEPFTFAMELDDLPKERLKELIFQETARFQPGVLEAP
# [12] = target: Mitogen-activated protein kinase 3 (Homo sapiens) (UniProt P27361); conditions: at 10 µM
# [13] = target: Mitogen-activated protein kinase 1 (Homo sapiens) (UniProt P28482); conditions: at 1 µM
# Sequence of Mitogen-activated protein kinase 1 (Homo sapiens) (P28482 whole entry): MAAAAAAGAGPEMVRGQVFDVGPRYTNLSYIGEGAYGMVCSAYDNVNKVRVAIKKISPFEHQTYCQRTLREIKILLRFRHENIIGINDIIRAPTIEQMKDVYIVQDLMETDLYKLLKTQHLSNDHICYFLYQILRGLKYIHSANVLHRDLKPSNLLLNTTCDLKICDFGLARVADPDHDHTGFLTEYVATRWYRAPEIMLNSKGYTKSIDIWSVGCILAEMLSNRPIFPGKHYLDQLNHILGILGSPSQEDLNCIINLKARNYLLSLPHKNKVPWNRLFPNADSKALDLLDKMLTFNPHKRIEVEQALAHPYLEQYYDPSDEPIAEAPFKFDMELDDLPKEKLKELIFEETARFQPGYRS
# [14] = target: Mitogen-activated protein kinase 1 (Homo sapiens) (UniProt P28482); conditions: at 10 µM
# [15] = target: MAP kinase-activated protein kinase 2 (Homo sapiens) (UniProt P49137); conditions: at 1 µM
# Sequence of MAP kinase-activated protein kinase 2 (Homo sapiens) (P49137 whole entry, looked up): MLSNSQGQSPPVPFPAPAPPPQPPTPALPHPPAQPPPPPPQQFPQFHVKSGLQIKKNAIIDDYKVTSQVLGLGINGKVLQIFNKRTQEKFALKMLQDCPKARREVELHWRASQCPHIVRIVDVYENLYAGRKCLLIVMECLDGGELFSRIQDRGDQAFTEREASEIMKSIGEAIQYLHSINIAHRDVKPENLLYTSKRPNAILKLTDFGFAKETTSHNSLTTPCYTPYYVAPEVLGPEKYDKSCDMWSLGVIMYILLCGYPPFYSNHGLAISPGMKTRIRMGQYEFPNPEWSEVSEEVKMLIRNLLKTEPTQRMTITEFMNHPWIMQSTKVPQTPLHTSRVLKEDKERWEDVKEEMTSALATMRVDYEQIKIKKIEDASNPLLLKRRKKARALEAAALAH
# [16] = target: MAP kinase-activated protein kinase 2 (Homo sapiens) (UniProt P49137); conditions: at 10 µM
# [17] = target: MAP kinase-activated protein kinase 3 (Homo sapiens) (UniProt Q16644); conditions: at 1 µM
# Sequence of MAP kinase-activated protein kinase 3 (Homo sapiens) (Q16644 whole entry, looked up): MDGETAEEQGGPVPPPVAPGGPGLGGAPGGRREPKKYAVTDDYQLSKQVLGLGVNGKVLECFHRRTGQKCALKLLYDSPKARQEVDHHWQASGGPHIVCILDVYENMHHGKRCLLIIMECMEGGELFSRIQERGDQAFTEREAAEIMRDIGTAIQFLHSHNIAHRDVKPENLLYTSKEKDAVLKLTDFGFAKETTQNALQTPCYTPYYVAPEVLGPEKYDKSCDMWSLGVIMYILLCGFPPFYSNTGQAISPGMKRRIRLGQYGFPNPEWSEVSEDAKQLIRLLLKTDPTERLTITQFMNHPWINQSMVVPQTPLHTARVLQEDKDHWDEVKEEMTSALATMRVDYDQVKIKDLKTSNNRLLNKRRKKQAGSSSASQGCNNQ
# [18] = target: MAP kinase-activated protein kinase 3 (Homo sapiens) (UniProt Q16644); conditions: at 10 µM
# [19] = target: Serine/threonine-protein kinase MARK1 (Homo sapiens) (UniProt Q9P0L2); conditions: at 1 µM
# Sequence of Serine/threonine-protein kinase MARK1 (Homo sapiens) (Q9P0L2 whole entry, looked up): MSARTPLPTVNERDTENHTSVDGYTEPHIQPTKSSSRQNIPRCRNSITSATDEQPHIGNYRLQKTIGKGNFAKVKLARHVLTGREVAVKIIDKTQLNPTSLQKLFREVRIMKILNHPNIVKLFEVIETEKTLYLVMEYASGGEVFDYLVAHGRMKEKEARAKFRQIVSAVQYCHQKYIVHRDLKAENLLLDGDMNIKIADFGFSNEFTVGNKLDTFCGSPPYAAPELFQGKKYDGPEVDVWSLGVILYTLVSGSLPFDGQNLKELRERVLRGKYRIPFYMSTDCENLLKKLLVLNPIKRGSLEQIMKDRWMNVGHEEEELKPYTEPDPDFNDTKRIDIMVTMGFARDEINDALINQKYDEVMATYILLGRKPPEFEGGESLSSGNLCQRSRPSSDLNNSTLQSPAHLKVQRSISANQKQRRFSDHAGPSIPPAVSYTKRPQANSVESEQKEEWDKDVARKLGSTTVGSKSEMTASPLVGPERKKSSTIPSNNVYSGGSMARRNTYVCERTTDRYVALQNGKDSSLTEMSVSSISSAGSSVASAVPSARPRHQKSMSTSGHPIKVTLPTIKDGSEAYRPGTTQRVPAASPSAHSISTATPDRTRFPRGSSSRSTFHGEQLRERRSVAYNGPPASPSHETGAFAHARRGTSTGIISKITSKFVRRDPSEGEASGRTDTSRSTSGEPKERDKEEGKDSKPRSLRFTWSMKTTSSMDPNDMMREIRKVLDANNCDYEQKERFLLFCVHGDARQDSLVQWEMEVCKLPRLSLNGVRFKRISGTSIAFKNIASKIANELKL
# [20] = target: Serine/threonine-protein kinase MARK1 (Homo sapiens) (UniProt Q9P0L2); conditions: at 10 µM
smiles,measurement,setting,value
CC(C)[C@H](CO)Nc1nc(Nc2cccc(Cl)c2)c2ncn(C(C)C)c2n1,residual activity,[1],99%
same,residual activity,[2],86%
same,residual activity,[3],91%
same,residual activity,[4],37%
same,residual activity,[5],28%
same,residual activity,[6],14%
same,residual activity,[7],52%
same,residual activity,[8],8%
same,residual activity,[9],11%
same,residual activity,[10],0%
same,residual activity,[11],98%
same,residual activity,[12],40%
same,residual activity,[13],102%
same,residual activity,[14],33%
same,residual activity,[15],81%
same,residual activity,[16],88%
same,residual activity,[17],124%
same,residual activity,[18],84%
same,residual activity,[19],78%
same,residual activity,[20],46%
O=C1Nc2ccc3ncsc3c2/C1=C/c1c[nH]cn1,residual activity,[1],21%
same,residual activity,[2],1%
same,residual activity,[3],29%
same,residual activity,[4],7%
same,residual activity,[5],55%
same,residual activity,[6],17%
same,residual activity,[7],44%
same,residual activity,[8],23%
same,residual activity,[9],46%
same,residual activity,[10],6%
same,residual activity,[11],5%
same,residual activity,[12],0%
same,residual activity,[13],4%
same,residual activity,[14],-3%
same,residual activity,[15],82%
same,residual activity,[16],67%
same,residual activity,[17],103%
same,residual activity,[18],99%
same,residual activity,[19],9%
same,residual activity,[20],0%
CC(C)(C)c1cc(C=C(C#N)C#N)cc(Br)c1O,residual activity,[3],100%
same,residual activity,[4],68%
same,residual activity,[6],49%
same,residual activity,[7],105%
same,residual activity,[9],73%
same,residual activity,[10],13%
same,residual activity,[11],129%
same,residual activity,[12],97%
same,residual activity,[13],105%
same,residual activity,[14],104%
same,residual activity,[15],104%
same,residual activity,[17],107%
same,residual activity,[18],69%
same,residual activity,[19],105%
CC(=O)c1ccc(N2CCOCC2)cc1O,residual activity,[17],131%
N/C(=N\[N+](=O)[O-])N/N=C\c1ccc(-c2cccc([N+](=O)[O-])c2)o1,residual activity,[3],94%
same,residual activity,[4],99%
same,residual activity,[5],77%
same,residual activity,[6],93%
same,residual activity,[7],96%
same,residual activity,[8],91%
same,residual activity,[9],79%
same,residual activity,[10],66%
same,residual activity,[11],94%
same,residual activity,[12],99%
same,residual activity,[18],88%
same,residual activity,[19],98%
same,residual activity,[20],85%
O=[N+]([O-])/C=C/c1ccc2c(c1)OCO2,residual activity,[1],105%
same,residual activity,[2],95%
same,residual activity,[3],104%
same,residual activity,[5],135%
same,residual activity,[7],94%
same,residual activity,[8],81%
same,residual activity,[9],90%
same,residual activity,[10],73%
same,residual activity,[11],78%
same,residual activity,[12],86%
same,residual activity,[13],106%
same,residual activity,[14],84%
same,residual activity,[15],84%
same,residual activity,[16],108%
same,residual activity,[17],93%
same,residual activity,[18],83%
same,residual activity,[19],91%
same,residual activity,[20],85%
c1ccc(-c2n[nH]c3c2oc2ccccc23)cc1,residual activity,[17],94%
c1cc(-c2cnn3cc(-c4ccc(OCCN5CCCCC5)cc4)cnc23)ccn1,residual activity,[1],101%
same,residual activity,[2],102%
same,residual activity,[3],37%
same,residual activity,[4],19%
same,residual activity,[5],23%
same,residual activity,[6],12%
same,residual activity,[7],44%
same,residual activity,[8],10%
same,residual activity,[9],14%
same,residual activity,[10],2%
same,residual activity,[11],101%
same,residual activity,[12],104%
same,residual activity,[18],84%
same,residual activity,[19],60%
same,residual activity,[20],16%
CO[C@H]1[C@@H](OC)C[C@H](C)[C@@H](OC)C2=CC(=O)C=C(NC(=O)/C(C)=C/C=C/[C@H](OC)[C@@H](OC(N)=O)/C(C)=C/[C@@H]1C)C2=O,residual activity,[17],110%
Cc1ccc(S(=O)(=O)/C=C/C#N)cc1,residual activity,[17],94%
CC(C)n1cnc2c(NCc3ccccc3)nc(NCCCO)nc21,residual activity,[17],91%
COc1ccc(S(=O)(=O)N(CCO)c2ccccc2CN(C)C/C=C/c2ccc(Cl)cc2)cc1,residual activity,[17],118%
O=C1c2ccccc2-c2nc3nnnn3nc21,residual activity,[1],108%
same,residual activity,[2],101%
same,residual activity,[5],134%
same,residual activity,[7],104%
same,residual activity,[8],124%
same,residual activity,[10],64%
same,residual activity,[17],105%
same,residual activity,[18],108%
same,residual activity,[19],107%
same,residual activity,[20],104%
O=C1NC(=O)c2c1c1c3ccccc3n3c1c1c2c2ccccc2n1C1CCC3O1,residual activity,[5],50%
same,residual activity,[6],62%
same,residual activity,[7],70%
same,residual activity,[8],71%
same,residual activity,[9],10%
same,residual activity,[10],10%
same,residual activity,[11],128%
same,residual activity,[12],83%
same,residual activity,[17],95%
same,residual activity,[18],95%
same,residual activity,[19],38%
same,residual activity,[20],29%
Cc1cc2ncc(-c3ccccc3)nc2cc1C,residual activity,[17],135%
COc1cc2ncnc(Nc3ccc(OCc4ccccc4)cc3)c2cc1OC,residual activity,[1],104%
same,residual activity,[2],98%
same,residual activity,[3],51%
same,residual activity,[4],43%
same,residual activity,[5],31%
same,residual activity,[6],10%
same,residual activity,[7],15%
same,residual activity,[8],12%
same,residual activity,[9],21%
same,residual activity,[10],9%
same,residual activity,[11],93%
same,residual activity,[12],88%
same,residual activity,[13],103%
same,residual activity,[14],99%
same,residual activity,[15],124%
same,residual activity,[16],105%
same,residual activity,[17],101%
same,residual activity,[18],115%
same,residual activity,[19],104%
same,residual activity,[20],94%
Oc1ccc(Nc2nc(-c3ccc(Cl)cc3)cs2)cc1,residual activity,[17],139%
CN[C@@H]1C[C@H]2O[C@@](C)([C@@H]1OC)n1c3ccccc3c3c4c(c5c6ccccc6n2c5c31)C(=O)NC4,residual activity,[18],46%
